# Several values for one entry are separate records, joined by “and”; a condition that tells them apart may be missing. Equal values may be shown once. Values without a mark were called inactive. Inconclusive results are not listed. Where a call stands in place of a potency, no number is given. Activity calls are given as the source filed them. Unless noted, calls come from the whole dose curve; as a rule, active = well fitted curve in either direction with a large enough effect (not every such curve was filed as active); inconclusive = small, poorly fitted or top-dose-only effect, or another doubt; inactive = flat fitted curve, though single readings scatter.
# Experiments:
# [1] = AP1 Signaling Pathway (AID 357); conditions: ME-180 AP-1-bla reporter, EGF-induced, beta-lactamase ratio, 5 h;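 note: ME-180 reporter cells stimulated with EGF at its EC50 level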
# Summary of the method: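 Read-out was the 460nm/530nm emission ratio (excitation 405nm) after CCF4 loading for 2.5 hours at room temperature. Cells carried an AP-1-driven beta-lactamase reporter, were stimulated with EC50 EGF plus compound for 5 hours, and AC50 values came from titrations.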
# [2] = biological target: Cytochrome P450 1A2 (Homo sapiens) (UniProt P05177); assay: p450-cyp1a2 (AID 410; calls by dose curve)
# Summary of the method: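 Human CYP1A2 (20nM) demethylated Luciferin-ME at its Km (100uM) in 100mM KPO4. After 10 min compound preincubation, NADPH regeneration ran the reaction 60 min at room temperature. Luciferin was read by luminescence, normalized to 57 uM furafylline.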
# [3] = NFAT Signaling Pathway (AID 444); conditions: Jurkat NFAT-bla M1, carbachol, beta-lactamase ratio, 5 h;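 note: carbachol stimulus at about its EC50 of 1 µM final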
# Summary of the method: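 Jurkat cells with NFAT-driven β-lactamase reporter and co-expressed M1 receptor, stimulated with carbachol (final 1 uM, ~EC50), compound titration, 5 h at 37 °C. CCF4 loaded 1 h at RT; 460/530 nm ratio gave %activity and AC50.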
# [4] = Stat Signaling Pathway (AID 446); conditions: ME-180 SIE beta-lactamase reporter, IL-6 stimulated, 5 h;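 note: ME-180 cervical cancer cells given 40 pM IL-6 alongside compound; SIE-controlled beta-lactamase reporter measured as 460/530 nm FRET emission ratio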
# Summary of the method: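 Reporter line: ME-180 cervical carcinoma, SIE-beta-lactamase. Treatment: compound with 40 pM IL-6, 5 hrs, 37 C, in low-serum OPTI-MEM with 10 mM HEPES pH 7.3. Detection: 460/530 nm fluorescence.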
# [5] = biological target: Glucocorticoid receptor (Homo sapiens) (UniProt P04150); assay: GR-GFP Redistribution (AID 450;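 active = compounds whose dose series gives a full or clear partial fitted curve of increased nuclear translocation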; note: potency is the fitted concentration of half-maximal effect); conditions: U2OS GR-GFP nuclear translocation, laser cytometry, 2 h
# [6] = biological target: Glucocorticoid receptor (Homo sapiens) (UniProt P04150); assay: GR-EFC Redistribution (AID 451; calls by dose curve; note: potency is the fitted concentration of half-maximal effect); conditions: CHO-K1 GR-EFC translocation, beta-gal luminescence, 2 h
# Summary of the method: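 CHO-K1 cells expressing nuclear EA and GR-ED fragments of b-gal; compounds titrated up to 46 uM final, 2 h at 37 C. GR nuclear translocation read as complemented b-gal luminescence after 1 h RT detection.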
# [7] = biological target: Mitogen-activated protein kinase 10 (Mus musculus) (UniProt Q61831); assay: JNK3 AlphaScreen Assay (AID 530);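 note: kinase came from lysate of stimulated human HepG2 cells; signal reports phosphorylation of biotinylated GST-cJun 1-79 at Ser73 with 10 µM ATP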
# Summary of the method: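 qHTS format: compounds tested as titrations against IL-1beta/TNF-alpha-activated HepG2 lysate JNK3 with biotin-GST-cJun substrate and 10 uM ATP at room temperature. Loss of anti-phospho-cJun AlphaScreen signal indicates inhibition.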
# [8] = biological target: 3',5'-cyclic-AMP phosphodiesterase 4B (Homo sapiens) (UniProt Q07343); assay: qHTS Assay for Inhibitors of PDE-IV (AID 607; active = well fitted activation curve with a large enough effect in the main read-out, with a control signal flat, not every such curve was filed as active)
# Summary of the method: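 Cell-based read-out of cAMP via a modified cyclic nucleotide-gated channel and membrane potential dye (535/590 nm) in HEK293 cells expressing PDE4 endogenously. Compounds tested up to 22.9 uM final; 100 uM RO 20-1724 reference.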
# [9] = biological target: Guanine nucleotide-binding protein G(i) subunit alpha-1 (Homo sapiens) (UniProt P63096); assay: qHTS Assay for Inhibitors of RGS12 GoLoco Motif Activity (Green Fluorophore) (AID 879; active = well fitted curve in the direction sought with a large enough effect; an effect the other way counts as inactive or inconclusive;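 note: negative values mean loss of peptide binding seen as reduced polarization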)
# Summary of the method: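 Fluorescence polarization assay: 50 nM Gαi1 with 10 nM FITC-labeled RGS12 GoLoco peptide in 10 mM Tris pH 7.5, 150 mM NaCl, 0.1 mM GDP, 0.05% NP40, 10 min at room temperature with compound.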
# [10] = biological target: Muscarinic acetylcholine receptor M1 (Rattus norvegicus) (UniProt P08482); assay: qHTS Assay for Antagonists of Acetylcholine Muscarinic M1 Receptor: Measurement of IP-One Response (AID 944; active = well fitted curve in the direction sought with a large enough effect; an effect the other way counts as inactive or inconclusive; note: nearly all actives have a fitted effect of over 75% in size)
# Summary of the method: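 CHO cells expressing rat M1 receptor, recovered overnight, were pre-incubated 10 min with compound, then stimulated 30 min with carbachol at EC80 (200 nM) in LiCl-containing buffer, pH 7.4. IP1 accumulation was read by HTRF (620/665 nm).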
# [11] = biological target: Pyruvate kinase (Leishmania mexicana) (UniProt Q27686); assay: qHTS Validation Assay for Inhibitors of Leishmania Mexicana Pyruvate Kinase (AID 945; active = well fitted curve in the direction sought with a large enough effect; an effect the other way counts as inactive or inconclusive)
# Summary of the method: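 Pyruvate kinase activity of E451W LmPYK (0.2 nM) was followed as ATP output after 1 h at room temperature with 0.5 mM PEP and 0.1 mM ADP, detected by PKLight luminescence.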
# [12] = biological target: Pyruvate kinase PKM (Homo sapiens) (UniProt P14618); assay: qHTS Assay for Activators of Human Muscle Pyruvate Kinase (AID 954; active = well fitted curve in the direction sought with a large enough effect, not every such curve was filed as active)
# Summary of the method: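 Human PKM2 activity is measured as ATP generation, detected by luciferase-coupled luminescence. The enzyme (0.1 nM) acts on 0.5 mM PEP and 0.1 mM ADP for 1 h at ambient temperature; data are normalized to uninhibited and full-inhibition wells.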
# [13] = biological target: Alpha-galactosidase A (Homo sapiens) (UniProt P06280); assay: Counterscreen for Glucocerebrosidase Inhibitors: qHTS Assay for Human alpha-Galactosidase at pH 4.5 (AID 992; active = well fitted curve in the direction sought with a large enough effect; an effect the other way counts as inactive or inconclusive)
# Summary of the method: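 Quantitative HTS: compounds tested from 0.7 nM up to 77 uM against 2 nM enzyme with 80 uM 4-MU alpha-D-galactopyranoside. The 20 min room-temperature reaction is stopped with 1M NaOH/1M glycine, pH 10.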
# [14] = biological target: alpha-glucosidase (Oryza sativa, rice) (UniProt Q653V4); assay: Counterscreen for Glucocerebrosidase Inhibitors: qHTS Assay for Rice alpha-Glucosidase at pH 5.0 (AID 997; active = well fitted curve in the direction sought with a large enough effect; an effect the other way counts as inactive or inconclusive)
# Summary of the method: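 Rice alpha-glucosidase (4 nM final) with 400 uM 4-methylumbelliferyl-alpha-D-glucopyranoside in citrate buffer pH 5.0, 20 min at room temperature, stopped at pH 10; fluorescence 365/440 nm, compounds 0.7 nM–77 uM, AC50 from Hill fits.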
# [15] = biological target: Cytochrome P450 3A4 (Homo sapiens) (UniProt P08684); assay: qHTS Assay for Activators of Cytochrome P450 3A4 (AID 885; active = well fitted curve in the direction sought with a large enough effect; an effect the other way counts as inactive or inconclusive; note: potency is the fitted concentration of half-maximal effect; nearly all actives have a fitted effect of over 65% in size)
# Summary of the method: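 Signal was normalized against complete inhibition by 57 uM ketoconazole. The reaction used 20nM CYP3A4 with 25uM Luciferin-PPXE, 10-min compound preincubation and a 60-min NADPH-supported step at RT.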
# [16] = qHTS Assay for Identification of Small Molecule Antagonists for NFkB Signaling Pathway (AID 895; active = well fitted inhibition curve with a large enough effect in the signal ratio, with a control signal flat, not every such curve was filed as active; the % refers to the signal ratio)
# Summary of the method: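 ME-180 NFkB-bla cells (beta-lactamase under NFkB response element), plated overnight, treated with compound then 10 pM TNF alpha (about EC50) for 5 hrs at 37 C. LiveBLAzer FRET read at 460/530 nm emission, 405 nm excitation.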
# [17] = qHTS Assay for Identification of Small Molecule Agonists for Thrombopoietin (TPO) Signaling Pathway (AID 917; active = well fitted curve in the direction sought with a large enough effect; an effect the other way counts as inactive or inconclusive)
# Summary of the method: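 IL-3-dependent murine pro-B Ba/F3 cells, stably transfected with human TPO receptor and GpIIb-promoter luciferase, are incubated 24 hrs at 37 C with test compound and 26 pM TPO; luciferase signal is read after 10 min at room temperature.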
# [18] = biological target: Cytochrome P450 2D6 (Homo sapiens) (UniProt P10635); assay: qHTS Assay for Inhibitors and Substrates of Cytochrome P450 2D6 (AID 891; active = well fitted curve in the direction sought with a large enough effect; an effect the other way counts as inactive or inconclusive;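 note: luciferin methyl ether substrate demethylated by CYP2D6 with NADPH regeneration; nearly all actives have a fitted effect of over 60% in size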)
# Summary of the method: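 Human CYP2D6 (5 nM) with 30 uM Luciferin-ME EGE (at Km) in 100 mM KPO4, compound preincubated 10 min, then NADPH regeneration system for 60 min at room temperature. Luciferin read by luminescence; normalized to 1.43 uM quinidine.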
# [19] = biological target: Cytochrome P450 2C19 (Homo sapiens) (UniProt P33261); assay: qHTS Assay for Inhibitors and Substrates of Cytochrome P450 2C19 (AID 899; active = well fitted curve in the direction sought with a large enough effect; an effect the other way counts as inactive or inconclusive; note: nearly all actives have a fitted effect of over 60% in size)
# Summary of the method: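 Signal comes from luciferase acting on luciferin released by CYP2C19-mediated hydroxylation of Luciferin-H EGE, 10uM (KM). Assay mix: 5nM enzyme, 50mM KPO4; 60 min at 37C with NADPH regeneration. Data normalized against 57uM ketoconazole.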
# [20] = biological target: Muscarinic acetylcholine receptor M1 (Rattus norvegicus) (UniProt P08482); assay: qHTS Assay for Antagonists of Acetylcholine Muscarinic M1 Receptor: Kinetic Measurement of Intracellular Calcium Response (AID 943; active = well fitted curve in the direction sought with a large enough effect; an effect the other way counts as inactive or inconclusive;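 note: Fluo-4 calcium signal as peak divided by basal fluorescence over 4 min; nearly all actives have a fitted effect of over 75% in size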)
# Summary of the method: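 CHO cells stably expressing rat M1 were loaded with no-wash Fluo-4 dye for 1 h at 37C, pre-incubated 10 min with compound, then challenged with EC80 carbachol (100 nM final); kinetic calcium read 4 min, peak/basal ratio.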
# [21] = at 7.69 µM (top of the series) unless noted
# Sequence of Muscarinic acetylcholine receptor M1 (Rattus norvegicus) (P08482 whole entry, looked up): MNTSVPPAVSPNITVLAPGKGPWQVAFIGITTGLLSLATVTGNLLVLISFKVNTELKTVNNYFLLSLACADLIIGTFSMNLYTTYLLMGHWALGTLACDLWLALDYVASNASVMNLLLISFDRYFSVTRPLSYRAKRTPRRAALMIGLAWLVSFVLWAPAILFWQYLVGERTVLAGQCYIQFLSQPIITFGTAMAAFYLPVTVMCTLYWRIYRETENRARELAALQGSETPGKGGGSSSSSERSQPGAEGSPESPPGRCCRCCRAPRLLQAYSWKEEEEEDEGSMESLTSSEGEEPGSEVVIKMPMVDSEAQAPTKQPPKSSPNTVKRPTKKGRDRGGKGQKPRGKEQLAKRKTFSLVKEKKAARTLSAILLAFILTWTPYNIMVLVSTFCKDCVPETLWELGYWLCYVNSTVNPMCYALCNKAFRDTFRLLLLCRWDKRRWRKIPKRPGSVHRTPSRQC
# Sequence of Glucocorticoid receptor (Homo sapiens) (P04150 whole entry, looked up, the tested form may be a part): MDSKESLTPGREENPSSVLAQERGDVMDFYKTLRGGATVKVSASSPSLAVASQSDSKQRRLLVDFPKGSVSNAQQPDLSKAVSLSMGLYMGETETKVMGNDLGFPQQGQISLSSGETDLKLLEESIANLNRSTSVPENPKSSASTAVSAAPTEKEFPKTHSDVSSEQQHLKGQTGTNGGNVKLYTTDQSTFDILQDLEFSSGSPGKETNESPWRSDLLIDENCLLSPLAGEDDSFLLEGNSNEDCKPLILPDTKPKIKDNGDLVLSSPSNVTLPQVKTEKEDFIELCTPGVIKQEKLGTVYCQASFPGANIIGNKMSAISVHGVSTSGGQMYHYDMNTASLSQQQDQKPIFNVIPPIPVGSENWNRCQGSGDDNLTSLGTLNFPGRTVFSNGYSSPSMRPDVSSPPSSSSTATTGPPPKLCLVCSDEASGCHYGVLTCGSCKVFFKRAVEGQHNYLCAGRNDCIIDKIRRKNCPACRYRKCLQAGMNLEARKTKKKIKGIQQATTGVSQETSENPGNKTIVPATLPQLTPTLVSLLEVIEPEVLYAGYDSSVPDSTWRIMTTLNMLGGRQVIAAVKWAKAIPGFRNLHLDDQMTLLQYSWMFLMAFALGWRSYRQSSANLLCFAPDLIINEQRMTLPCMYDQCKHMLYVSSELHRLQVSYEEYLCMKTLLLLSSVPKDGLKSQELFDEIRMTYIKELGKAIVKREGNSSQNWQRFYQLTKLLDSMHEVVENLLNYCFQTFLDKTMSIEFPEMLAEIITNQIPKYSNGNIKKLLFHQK
# Sequence of 3',5'-cyclic-AMP phosphodiesterase 4B (Homo sapiens) (Q07343 whole entry, looked up): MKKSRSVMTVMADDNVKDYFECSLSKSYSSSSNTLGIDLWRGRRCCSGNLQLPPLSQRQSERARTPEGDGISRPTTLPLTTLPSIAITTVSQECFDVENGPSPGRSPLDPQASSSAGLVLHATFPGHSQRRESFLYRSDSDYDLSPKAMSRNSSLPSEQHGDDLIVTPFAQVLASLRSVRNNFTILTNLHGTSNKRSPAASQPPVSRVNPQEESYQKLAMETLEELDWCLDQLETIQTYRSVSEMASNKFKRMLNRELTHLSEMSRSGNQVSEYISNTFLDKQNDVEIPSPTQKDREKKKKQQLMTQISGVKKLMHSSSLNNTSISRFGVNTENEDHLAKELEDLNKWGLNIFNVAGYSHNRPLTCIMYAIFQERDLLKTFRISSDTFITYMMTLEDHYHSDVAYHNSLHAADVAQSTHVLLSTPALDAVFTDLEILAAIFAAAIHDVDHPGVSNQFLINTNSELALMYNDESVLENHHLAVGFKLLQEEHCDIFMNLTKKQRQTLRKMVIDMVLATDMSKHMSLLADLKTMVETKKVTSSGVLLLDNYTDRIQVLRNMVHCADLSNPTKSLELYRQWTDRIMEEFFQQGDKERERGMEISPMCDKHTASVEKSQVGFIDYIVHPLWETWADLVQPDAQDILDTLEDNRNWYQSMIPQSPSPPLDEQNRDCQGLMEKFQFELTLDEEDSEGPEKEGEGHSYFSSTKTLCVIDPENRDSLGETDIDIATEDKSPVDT
# Sequence of Cytochrome P450 1A2 (Homo sapiens) (P05177 whole entry, looked up): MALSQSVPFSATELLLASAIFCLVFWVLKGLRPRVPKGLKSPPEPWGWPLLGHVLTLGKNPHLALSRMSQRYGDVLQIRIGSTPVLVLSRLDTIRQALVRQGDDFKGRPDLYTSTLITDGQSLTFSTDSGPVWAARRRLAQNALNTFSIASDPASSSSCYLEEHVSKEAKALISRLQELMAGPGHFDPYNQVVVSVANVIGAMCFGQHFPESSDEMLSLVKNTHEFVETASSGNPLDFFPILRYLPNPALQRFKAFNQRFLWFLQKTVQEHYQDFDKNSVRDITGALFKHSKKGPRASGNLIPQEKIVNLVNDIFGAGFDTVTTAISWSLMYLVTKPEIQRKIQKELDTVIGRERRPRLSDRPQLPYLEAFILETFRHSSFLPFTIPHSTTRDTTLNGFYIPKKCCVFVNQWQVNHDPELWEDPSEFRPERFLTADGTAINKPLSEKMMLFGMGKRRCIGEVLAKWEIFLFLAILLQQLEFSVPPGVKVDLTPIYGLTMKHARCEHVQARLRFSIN
# Sequence of Alpha-galactosidase A (Homo sapiens) (P06280 whole entry, looked up): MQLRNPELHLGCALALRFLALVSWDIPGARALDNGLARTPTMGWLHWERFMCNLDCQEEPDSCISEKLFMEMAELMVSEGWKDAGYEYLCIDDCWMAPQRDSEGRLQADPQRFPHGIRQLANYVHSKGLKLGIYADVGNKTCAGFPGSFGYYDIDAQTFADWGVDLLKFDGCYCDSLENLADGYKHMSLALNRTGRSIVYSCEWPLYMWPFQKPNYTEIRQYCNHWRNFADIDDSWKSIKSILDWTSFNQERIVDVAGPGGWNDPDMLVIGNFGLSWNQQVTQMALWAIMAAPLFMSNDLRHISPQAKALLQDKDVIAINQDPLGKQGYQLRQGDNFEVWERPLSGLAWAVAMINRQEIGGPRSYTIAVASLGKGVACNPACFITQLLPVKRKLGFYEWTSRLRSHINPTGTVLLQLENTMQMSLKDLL
# Sequence of Guanine nucleotide-binding protein G(i) subunit alpha-1 (Homo sapiens) (P63096 whole entry, looked up): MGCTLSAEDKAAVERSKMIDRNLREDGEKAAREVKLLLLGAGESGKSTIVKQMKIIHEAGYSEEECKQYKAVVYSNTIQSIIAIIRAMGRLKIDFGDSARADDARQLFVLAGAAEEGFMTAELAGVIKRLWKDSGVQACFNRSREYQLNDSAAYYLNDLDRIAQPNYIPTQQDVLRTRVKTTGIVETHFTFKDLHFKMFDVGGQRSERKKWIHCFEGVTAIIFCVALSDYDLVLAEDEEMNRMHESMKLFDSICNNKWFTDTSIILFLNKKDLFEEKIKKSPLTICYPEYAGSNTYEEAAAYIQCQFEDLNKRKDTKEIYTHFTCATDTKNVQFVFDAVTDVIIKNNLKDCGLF
# Sequence of Pyruvate kinase PKM (Homo sapiens) (P14618 whole entry, looked up): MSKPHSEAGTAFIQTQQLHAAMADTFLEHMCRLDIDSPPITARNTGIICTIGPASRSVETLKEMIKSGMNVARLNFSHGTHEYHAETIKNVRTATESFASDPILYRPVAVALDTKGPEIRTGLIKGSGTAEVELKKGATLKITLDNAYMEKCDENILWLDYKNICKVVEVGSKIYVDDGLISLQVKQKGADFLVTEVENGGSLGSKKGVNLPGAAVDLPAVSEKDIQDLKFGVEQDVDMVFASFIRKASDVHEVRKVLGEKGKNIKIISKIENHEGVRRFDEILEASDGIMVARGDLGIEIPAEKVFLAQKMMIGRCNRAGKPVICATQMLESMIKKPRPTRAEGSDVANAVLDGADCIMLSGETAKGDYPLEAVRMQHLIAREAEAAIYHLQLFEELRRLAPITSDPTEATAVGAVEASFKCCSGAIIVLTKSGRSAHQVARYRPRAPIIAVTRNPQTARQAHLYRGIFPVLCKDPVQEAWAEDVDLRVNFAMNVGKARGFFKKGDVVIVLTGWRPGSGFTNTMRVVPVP
# Sequence of Pyruvate kinase (Leishmania mexicana) (Q27686 2-499 E452W): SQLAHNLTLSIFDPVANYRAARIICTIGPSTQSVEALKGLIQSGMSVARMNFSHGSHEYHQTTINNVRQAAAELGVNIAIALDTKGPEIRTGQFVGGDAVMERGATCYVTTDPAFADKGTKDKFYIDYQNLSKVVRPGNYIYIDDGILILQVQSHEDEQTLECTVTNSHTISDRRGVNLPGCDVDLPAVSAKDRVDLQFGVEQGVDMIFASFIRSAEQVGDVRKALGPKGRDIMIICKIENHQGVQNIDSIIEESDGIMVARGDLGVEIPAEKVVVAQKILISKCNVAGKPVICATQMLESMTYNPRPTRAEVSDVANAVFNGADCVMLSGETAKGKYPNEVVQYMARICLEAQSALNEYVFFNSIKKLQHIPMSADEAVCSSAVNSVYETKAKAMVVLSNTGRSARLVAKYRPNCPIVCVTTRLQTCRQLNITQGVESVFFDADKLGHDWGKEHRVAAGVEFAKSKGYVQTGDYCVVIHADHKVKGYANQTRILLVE
# Sequence of Cytochrome P450 2D6 (Homo sapiens) (P10635 whole entry, looked up): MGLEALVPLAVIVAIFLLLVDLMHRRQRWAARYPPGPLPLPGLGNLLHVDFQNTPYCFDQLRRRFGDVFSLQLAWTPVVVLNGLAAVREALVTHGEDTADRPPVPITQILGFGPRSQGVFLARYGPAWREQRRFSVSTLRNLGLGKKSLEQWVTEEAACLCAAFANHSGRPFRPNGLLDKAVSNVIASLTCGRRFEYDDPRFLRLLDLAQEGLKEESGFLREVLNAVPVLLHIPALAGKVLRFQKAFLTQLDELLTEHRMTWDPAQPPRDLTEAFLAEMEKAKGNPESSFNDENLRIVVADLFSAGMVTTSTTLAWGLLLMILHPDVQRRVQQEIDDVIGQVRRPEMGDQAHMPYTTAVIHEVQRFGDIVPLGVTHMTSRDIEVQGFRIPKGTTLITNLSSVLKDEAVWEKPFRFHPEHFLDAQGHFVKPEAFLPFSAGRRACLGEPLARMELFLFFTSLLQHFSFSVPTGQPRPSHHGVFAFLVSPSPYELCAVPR
smiles,measurement,setting,value
CN(CC(=O)O)Cc1c(O)c(Cl)cc(Cl)c1Cl,"activity change, negative = inhibition",[1]; [21],-1.4%
same,"activity change, negative = inhibition",[2],-1% [at 2.29 µM]
same,"activity change, negative = inhibition",[3]; [21],11.2%
same,"activity, negative = inhibition",[4]; [21],4.84%
same,Potency,[5],> 46 µM
same,Potency,[6],> 9.22 µM
same,Potency,[7],inactive
same,Potency,[8],inactive
CC(C)c1ccc(O)c(O)c(=O)c1 (tested in a mixture with another compound),"activity, negative = inhibition",[4]; [21],4.84%
same,Potency,[5],> 46 µM
same,Potency,[6],> 9.22 µM
same,Potency,[7],inactive
same,Potency,[8],inactive
O=C1C=C(N2CCN(c3ccccn3)CC2)C(=O)c2c(O)ccc(O)c21,"activity, negative = inhibition",[4]; [21],-4.42%
same,Potency,[5],> 46 µM
same,Potency,[8],inactive
N=c1ccn2c(n1)O[C@@H]1[C@@H](O)[C@H](CO)O[C@H]12,"activity change, negative = inhibition",[1]; [21],-4.43% [at 38 µM]
same,Potency,[2],inactive
same,"activity change, negative = inhibition",[3]; [21],-5.26% [at 38 µM]
same,"activity, negative = inhibition",[4]; [21],0.604% [at 38 µM]
same,Potency,[5],> 46 µM
same,Potency,[6],> 46 µM
same,Potency,[7],inactive
same,Potency,[8],inactive
same,outcome,[9],inactive
same,Potency,[10],inactive
same,outcome,[11],inactive
same,outcome,[12],inactive
same,outcome,[13],inactive
same,Potency,[14],inactive
COc1cc2c(cc1OC)[C@H](c1ccccc1)CN(C)CC2,"activity change, negative = inhibition",[1]; [21],-2.12% [at 38 µM]
same,Potency,[2],inactive
same,"activity change, negative = inhibition",[3]; [21],-8.45% [at 38 µM]
same,"activity, negative = inhibition",[4]; [21],0.584% [at 38 µM]
same,Potency,[5],> 46 µM
same,Potency,[6],> 46 µM
same,Potency,[7],inactive
same,Potency,[8],inactive
same,outcome,[9],inactive
same,Potency,[15],12.6 µM (active)
same,Potency,[16],inactive
same,outcome,[17],inactive
same,Potency,[10],inactive
same,outcome,[11],inactive
same,outcome,[12],inactive
same,outcome,[13],inactive
same,Potency,[14],inactive
O=C1OC(=O)[C@@H]2[C@@H]1[C@@H]1CC[C@H]2O1,"activity change, negative = inhibition",[1]; [21],4.01% [at 38 µM]
same,Potency,[2],inactive
same,"activity change, negative = inhibition",[3]; [21],5.96% [at 38 µM]
same,"activity, negative = inhibition",[4]; [21],-11.3% [at 38 µM]
same,Potency,[5],> 46 µM
same,Potency,[6],> 46 µM
same,Potency,[7],inactive
same,Potency,[8],inactive
same,outcome,[9],inactive
same,Potency,[18],inactive
same,Potency,[19],inactive
same,Potency,[20],inactive
same,Potency,[10],inactive
same,outcome,[12],inactive
same,outcome,[13],inactive
N#CCCn1c(=O)c(-c2ccccc2)nc2cnc(N3CCNCC3)nc21,Potency,[5],> 9.22 µM
same,Potency,[7],inactive
same,Potency,[8],inactive
CC(=O)N1CCN(c2ccc(OC[C@@H]3CO[C@@](Cn4ccnc4)(c4ccc(Cl)cc4Cl)O3)cc2)CC1,"activity change, negative = inhibition",[1]; at 17.2 µM (top of the series),-18.1%
same,"activity change, negative = inhibition",[1]; at 38 µM (top of the series),-10.5%
same,"activity change, negative = inhibition",[3]; at 17.2 µM (top of the series),-5.42%
same,"activity change, negative = inhibition",[3]; at 38 µM (top of the series),-20.5%
same,"activity, negative = inhibition",[4]; at 17.2 µM (top of the series),-12.7%
same,"activity, negative = inhibition",[4]; at 38 µM (top of the series),-11.9%
same,Potency,[5],> 46 µM and > 20.6 µM
same,Potency,[6],> 46 µM and > 20.6 µM
same,Potency,[8],inactive
